Records with an inconclusive call do not appear. Calls of active or inactive are those of the source. Calls follow the shape of the dose curve; as a rule, active = well fitted activation curve with a large enough effect; inconclusive = small, poorly fitted or top-dose-only effect; inactive = flat fitted curve, though single readings scatter.

Consider 39 molecules from PubChem BioAssay AID720519 (National Center for Advancing Translational Sciences (NCATS), 2013).
Potency is read from the fitted curve at half-maximal effect.

A short description of the assay: qHTS for Inhibitors of Cell Surface uPA Generation: Confirmatory Assay for Cherry-picked Compounds. As to inhibition: 0% is about no effect. Conditions: cell surface uPA activity generation, qHTS confirmation; series mostly up to 115 µM; inhibition: at the top concentration. In outline: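 RAW 264.7 cells at 4000/well, incubated overnight, then treated with compounds. After 24 h at 37 C, viability was read by ATPlite luminescence. An increase in signal indicates blocked uPA-dependent LF entry.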
Regarding `O=C(NC1CC1)C1CCCN(C(=O)NC2CCCCC2)C1` (centres undefined), the “inhibition” value is -1.77% (inactive).
Turning to `COc1ccc(C)cc1NC(=O)CSCc1cc(=O)n2c(C)csc2n1`, the “inhibition” value is 0.197% (inactive).
Take `CCC(CC)Nc1ccc(C(CC(N)=O)NC(=O)Cc2ccc(Br)cc2)cc1[N+](=O)[O-]` (centres undefined): the “inhibition” value was -2.62% (inactive).
As to `C[C@H]1CN([C@@H](C)CO)C(=O)c2cc(NS(=O)(=O)c3ccc(Cl)cc3)ccc2O[C@@H]1CN(C)CC1CCCCC1`, the “inhibition” value was 1.71% (inactive).
Take `O=C1NCCN1C(=O)N(c1ccccc1)c1ccccc1`: the “inhibition” value is -0.467% (inactive).
On the same count and under the same terms, the figure for `COc1ccc(C(=O)NC(C)c2cnn(-c3ccccn3)c2C)o1` (centres undefined) is -1.83% (inactive).
Turning to `CCCN1CCN(C(=O)CCCn2c(C)c3cnn(-c4ccccc4)c(=O)c3c2C)CC1`, the “inhibition” value is -2.47% (inactive).
Turning to `O=C(Nc1ccnn1C1CCN(CCCC2CCCC2)CC1)c1ccccc1`, the “inhibition” value is -3.29% (inactive).
For the molecule `C=C(C(=O)O)C1CCC2(C)CCCC(C)(O)C2C1` (centres undefined), the “inhibition” value was -1.14% (inactive).
Take `CCOc1ccc(C(=O)NCC(=O)N2CCN(C/C=C/c3ccccc3)CC2)cc1OCC`: the “inhibition” value is -1.3% (inactive).
For the molecule `CCOc1ccc(NS(=O)(=O)c2coc(C(N)=O)c2)cc1`, the “inhibition” value is -1.56% (inactive).
As to `N#Cc1ccccc1Sc1ccccc1C(=O)Nc1ccc(Br)cc1`, the “inhibition” value is -2.89% (inactive).
For `COc1ccc(C[C@@H]2OC3(C=CC(=O)C=C3)O[C@H]2Cc2ccc(OC)cc2)cc1`, the “inhibition” value is -3.22% (inactive).
Take `CCN(CC)C(=O)Cn1cc(/C=C(\C#N)C(=O)NC2CC2)c2ccccc21`: the “inhibition” value is 1.37% (inactive).
On to `Cc1ccc(NC(=O)CC2OC(=O)c3ccccc32)cc1S(=O)(=O)N1CCOCC1` (centres undefined), for which the “inhibition” value is -0.704% (inactive).
Consider `Cc1cccc(N2C(=O)c3cccc(Oc4ccc(Cl)cc4)c3C2=O)c1`, for which the “inhibition” value was -1.01% (inactive).
`O=C(NC1CCCCC1)C(c1ccco1)N(C(=O)c1csnn1)c1cccc(Cl)c1` (centres undefined): the “inhibition” value was 1.05% (inactive).
For `Cn1c(C2CCCCC2)nc2cc(N)ccc21`, the “inhibition” value was -2.73% (inactive).
The same measure, in the same setting: the figure for `COc1ccc(CCNC(=O)Cn2c(=O)n(-c3cc(F)ccc3F)c(=O)c3sccc32)cc1OC` is -0.0942% (inactive); for `O=C(Nc1cccc(NC(=O)c2ccc(F)cc2)c1)c1ccc(F)cc1` it is 0.535% (inactive).
Still for that read-out and setting: the figure for `COCCN(C(=O)c1ccccc1OC)c1nnc(C)s1` is -2.79% (inactive); for `CCOc1cc(C(=S)N2CCOCC2)ccc1OC(=O)c1cccc(C)c1` it is -3.23% (inactive); for `CC1=NN(C(N)=S)C(=O)C1N=Nc1ccccc1C(=O)O` (centres undefined) it is -1.34% (inactive).
Same read-out and setting: the figure for `Cc1nc2ccc(Br)cn2c1C(=O)N/N=C\c1ccccc1Cl` is 0.471% (inactive).
For `COC(=O)c1c(NC(=O)c2c(OC)cccc2OC)sc2c1C(C(=O)OC)CC2` (centres undefined), the Potency was 29.3 µM (active).
As to `Cc1cc(C)nc(N2N=C(C(F)(F)F)CC2=O)n1`, the “inhibition” value was -2.08% (inactive).
With `Cc1ccc(N=C2SCCCN2C(=O)c2cccc(N3C(=O)CCC3=O)c2)cc1Cl`, the “inhibition” value is -3.4% (inactive).
Take `COC(=O)COc1cc2ccccc2cc1C(=O)Nc1ccccc1`: the “inhibition” value was -0.876% (inactive).
`Cc1nnc2ccc(-c3ccc(NS(=O)(=O)c4ccc(Cl)s4)cc3)nn12`: the “inhibition” value is -3.05% (inactive).
For `CCCCNc1c(-c2ccc(-c3cccc(Cl)c3)cc2)nc2ccccn12`, the “inhibition” value was -3.49% (inactive).
As to `CC(=O)Nc1sc(C)c(C)c1C(=O)OCC(=O)NC(C)c1ccccc1` (centres undefined), the “inhibition” value was -0.488% (inactive).
As to `CCCCn1c(-c2cccnc2)nc2cc3[nH]c(=O)c(C(C)C)nc3cc21`, the “inhibition” value is 4.78% (inactive).
In the case of `COc1ccc(NC(=O)CC(C)CC(=O)NCc2ccccc2)c(OC)c1` (centres undefined), the “inhibition” value was 0.142% (inactive).
On to `Cc1cc(C)n(-c2cc(C(=O)O)cc(C(=O)O)c2)n1`, for which the “inhibition” value was -1.53% (inactive).
`COc1ccc(Nc2nc(-c3ccccc3)c(C(=O)Nc3cccnc3)s2)cc1`: the “inhibition” value was 8.15% (inactive).
Same read-out and setting: for `CC(C)(C)OC(=O)NCCCCCNC(=O)c1[nH]cnc1C(=O)Nc1ccc(Cl)cc1` the value was -1.98% (inactive); for `Cc1cc(C)cc(NC(=O)COC(=O)CCn2c(C)csc2=O)c1`, -1.09% (inactive).
As for `O=C(O)CCc1nn2c3ccccc3n(CC(=O)O)c2nc1=O`, the “inhibition” value was -3.3% (inactive).
As for `CC(=O)n1cc(/C=N/NC(=O)c2ccc([N+](=O)[O-])cc2)c2ccccc21`, the “inhibition” value was -2.83% (inactive).
